VP16 counter = VP16 counterscreen qHTS for inhibitors of ROR gamma transcriptional activity. Drosophila S2 Gal4-VP16 UAS-luciferase, luminescence, 20 h. Potency, µM (top dose mostly 53.6 µM), usual class: inhibitors. 310,000 tested, 3.5% active;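 further: Gal4-VP16 expression switched on by copper sulfate through the metallothionein promoter; nearly all actives have a fitted effect of over 50% in size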
rTrxR1 inhibitor = qHTS Assay for Inhibitors of Mammalian Selenoprotein Thioredoxin Reductase 1 (TrxR1): qHTS; AID 588453, 2011; Potency, µM (titrated, usually from 114 µM), actives largely listed as inhibitors; 390,000 tested, 1% active; recombinant rTrxR1, NADPH fluorescence consumption, selenite substrate; further: nearly all actives have a fitted effect of over 65% in size
Target sequence (O89049 whole entry, looked up): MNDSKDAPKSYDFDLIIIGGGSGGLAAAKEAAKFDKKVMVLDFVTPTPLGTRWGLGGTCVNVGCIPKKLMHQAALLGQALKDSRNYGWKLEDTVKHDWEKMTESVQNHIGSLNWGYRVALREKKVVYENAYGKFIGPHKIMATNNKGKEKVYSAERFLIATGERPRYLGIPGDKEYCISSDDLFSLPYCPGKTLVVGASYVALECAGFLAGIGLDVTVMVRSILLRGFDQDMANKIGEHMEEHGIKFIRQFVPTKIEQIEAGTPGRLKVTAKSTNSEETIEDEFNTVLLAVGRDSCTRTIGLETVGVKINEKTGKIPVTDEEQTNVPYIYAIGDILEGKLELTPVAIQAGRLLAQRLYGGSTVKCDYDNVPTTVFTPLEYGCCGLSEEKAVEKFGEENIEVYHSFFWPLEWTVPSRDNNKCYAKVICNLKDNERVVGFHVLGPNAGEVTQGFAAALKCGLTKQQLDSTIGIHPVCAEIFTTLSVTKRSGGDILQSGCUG
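Rat TrxR1 (90 nM in the dispensed reagent) was pre-reduced with 400 uM NADPH for 5 min at room temperature, then incubated with compound for 15 min. After 400 uM selenite was added, NADPH fluorescence (Ex 340/Em 450 nm) was followed for 8 min.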
GALK inhibitor = qHTS Assay for Inhibitors of Human Galactokinase (GALK) | P51570 | Purified GALK, Kinase-Glo residual ATP luminescence | Potency, µM (top dose mostly 57.5 µM), usual class: inhibitors | 270,000 tested, 0.007% active | AID 1868, 2009
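Compounds were pin-transferred into ATP buffer (35 uM final), then GALK plus galactose (5 nM, 100 uM final) was added. After 1 h at room temperature, Kinase-Glo Plus was added and luminescence read after 10 min.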
TrxR1 substrate = qHTS Assay for Substrates of Mammalian Selenoprotein Thioredoxin Reductase 1 (TrxR1): qHTS. Thioredoxin reductase 1, cytoplasmic (Rattus norvegicus), O89049. purified TrxR1 substrate turnover, NADPH consumption readout. Potency, µM (titrated, usually from 114 µM). 390,000 tested, 0.01% active; further: nearly all actives have a fitted effect of over 50% in size
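Rat TrxR1, dispensed at 90 nM, was prereduced with 400 uM NADPH (final) for 5 min at ~22 deg C, then incubated with compound 15 min before 400 uM selenite. A first-read NADPH fluorescence drop versus no-compound background flagged substrates.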
Coupling enz = qHTS Assay for Inhibitors of Fructose-1,6-bisphosphate Aldolase from Giardia Lamblia: Coupling assay counterscreen. activity change, negative = inhibition, % at 58.2 µM, hits read low. coupling enzyme system counterscreen, AmpLite Red fluorescence. 290,000 tested, 0.67% active; in the data active means activity change below about -30%
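First, compound is pin-transferred into glyceraldehyde-3-phosphate coupling-enzyme reagent at 57.5 uM final and held 10 min at RT. Next, substrate, coupling system and AmpLite Red are added. After 20 min RT, fluorescence (525/598 nm) is read.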
RORgamma inh = qHTS for inhibitors of ROR gamma transcriptional activity | Nuclear receptor ROR-gamma (Mus musculus), P51450 | Drosophila S2 Gal4-RORgamma UAS-luciferase reporter, 20 h | Potency, µM (titrated, usually from 53.6 µM), usual class: inhibitors | 310,000 tested, 5.4% active; further: nearly all actives have a fitted effect of over 60% in size
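Stable Schneider cell line, Gal4 DNA-binding domain fused to ROR gamma, UAS-luciferase. Cmpd 1 hr RT → CuSO4 700 uM final → 20 hr RT → luciferase reagent 10 min → luminescence.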
Hits are given with their value; – = inactive; ? = inconclusive; · = no result given; [ ] = remark or other dose. A selection: hits, their analogues and other compounds. The true share with any hit is near 5.9%. Unless noted, the call rests on the fitted dose curve; in most records, active means well fitted curve in the direction sought with a large enough effect; inconclusive means small, poorly fitted or top-dose-only effect, or another doubt; inactive means no such curve, though single readings can be large; an effect the other way counts as inactive or inconclusive.

SMILES | VP16 counter | rTrxR1 inhibitor | GALK inhibitor | TrxR1 substrate | Coupling enz | RORgamma inh
CC(C)(C)NC(=O)C(c1ccc(O)cc1)N(Cc1ccco1)C(=O)CCC(=O)Nc1ccccn1 (stereo not drawn) | – | – | – | – | – | ?
Cc1ccnc(NC(=O)C2CC(=O)N(c3ccc4c(c3)OCCO4)C2)c1 (stereo not drawn) | ? | – | – | – | · | 7.9µM
FC(F)(F)c1cnc(-n2cc[nH]c2=S)c(Cl)c1 | – | – | – | – | – | –
NC(=O)CC(NC(=S)NCc1ccccc1)C(=O)O (stereo not drawn) | ? | – | – | – | – | ?
COc1ccc(N/N=C(\C#N)C(=N)SCc2ccccc2)cc1 | 16µM | – | – | – | – | ?
O=C(NC(Nc1nc2ccc([N+](=O)[O-])cc2s1)(C(F)(F)F)C(F)(F)F)c1ccccc1Cl | 0.89µM | – | – | – | – | 6.3µM
CCCn1nc(C(=O)Nc2ccc(N3CCOCC3)cc2)c2ccccc2c1=O | · | – | · | – | · | ·
CCN(C(=S)Nc1ccc(Oc2ccccc2)cc1)c1ccccc1 | 18µM | – | – | – | – | 13µM
CCOC(=O)C1CCCN(S(=O)(=O)c2cccs2)C1 (stereo not drawn) | – | – | – | – | – | –
S=C(NCc1ccco1)Nc1ccc(Cl)cc1 | ? | – | – | – | – | 11.2µM
COc1ccc(NC(=S)N2CCC(Cc3ccccc3)CC2)cc1 | ? | – | – | – | · | 8.9µM
CCOC(=O)C(C(=O)OCC)C1N=C(N)N=C2Oc3ccccc3N21 (stereo not drawn) | ? | – | – | – | – | ?
C=CCNC(=S)Nc1ccccc1 | ? | – | – | – | – | –
O=C1NCCCCC1NS(=O)(=O)c1cccc(C(F)(F)F)c1 (stereo not drawn) | – | – | · | – | – | –
CCN(CC)CCNCc1ccc(-c2ccc(Cl)cc2)o1 | – | – | – | – | – | 7.94µM
O=C(CSc1ccccn1)Nc1cccc2ccccc12 | –[10 µM] | – | – | – | -77 | –
Cn1ncc([N+](=O)[O-])c1C(=O)Nc1cccc2ccccc12 | – | – | – | – | – | –
O=[N+]([O-])c1cc(/C=N/NC(=S)Nc2ccccc2Cl)ccc1Cl | 3.5µM | – | – | – | – | 3.2µM
N#Cc1nc(N2CCCC2)nc(N(c2ccccc2)c2ccccc2)n1 | · | – | · | –[0.0914 µM] | · | ·
CCCCCCC(=O)NNC(=O)c1c(O)c2ccccc2n(CC)c1=O | ? | – | – | – | – | 11µM
NC(=O)c1sc2nc3c(c(-c4ccco4)c2c1N)CCCC3 | – | – | – | – | – | –
Cc1c(CCC(=O)O)c(=O)oc2cc3oc4c(c3cc12)CCCC4 | ? | – | – | – | – | ?
Cc1ccc(/C=C2\CCCC3=C2NC(=S)NC3c2ccc(C)cc2)cc1 (stereo not drawn) | – | ? | · | – | – | –
CC(C)c1ccc(C(=O)NC(=S)NCc2cccnc2)cc1 | ? | ? | – | – | – | 2.8µM
COc1ccc(N2CCN(C(=O)CSc3nc4[nH]ncc4c(=O)n3-c3cccc4ccccc34)CC2)cc1 | – | – | – | – | – | ?
SMILES | VP16 counter | rTrxR1 inhibitor | GALK inhibitor | TrxR1 substrate | Coupling enz | RORgamma inh
CCC(=O)N1c2ccc(S(=O)(=O)N3CCCC3)cc2CC1C (stereo not drawn) | – | – | – | – | · | –
COc1c(C)cccc1C(=O)Nc1ccc(OCC(=O)N2CCOCC2)cc1C | ? | – | – | – | · | 1.8µM
CSc1ccc(CN(C)CC(=O)Nc2cccc(Br)c2)cc1 | – | – | – | – | – | –
CCOC(=O)c1c(N)c2cc([N+](=O)[O-])ccc2n1C | – | – | – | – | – | –
O=C(CCC(=O)Nc1ccccc1Cl)NNC(=S)Nc1ccccc1C(F)(F)F | ? | – | – | – | · | 7.9µM
Cc1nc2c(ccc3nc(NC(=O)c4ccc5c(c4)OCCO5)sc32)s1 | 0.089µM | – | – | – | – | 0.2µM
CCOC(=O)CNc1nnc(SCC(=O)OCC)[nH]c1=O | – | 10µM | – | – | – | –
CCOC(=O)C1=C(C)N(c2ccc(OC)cc2)C(=O)/C1=C\c1ccc(O)c(OCC)c1 | ? | 39.8µM | – | – | – | ?
COc1cc(Cl)c(C)cc1NC(=O)c1ccccc1NC(=O)CN1CCN(c2ccccn2)CC1 | · | – | · | – | · | ·
Cc1ccc2c(C)ccc(O)c2n1 | ? | – | – | – | – | 11µM
Cc1nc2oc3c(NCc4ccccc4)ncnc3c2c2c1COC(C)(C)C2 | – | – | – | – | – | –
Cn1c(=O)[nH]c(=O)c2c1nc(N/N=C/C(Br)=C/c1ccccc1)n2CCO | – | 3.5µM | · | – | – | –
OC(CNC1CCCCC1)COCCOc1ccc(Br)cc1 (stereo not drawn) | – | – | – | – | – | –
O=C1C(=O)N2C(=C1C(=O)N1CCCCCC1)c1ccccc1CC21CCCC1 | – | – | – | – | – | –
O=C(O)[C@H](Cc1ccccc1)NC(=O)N1CCOCC1 | – | – | – | – | – | 5.01µM
O=C(NC(=S)NCc1ccccc1)c1ccccc1 | ? | ? | – | – | – | 3.2µM
O=C(O)CCN1c2cccc3cccc(c23)S1(=O)=O | – | – | – | – | – | –
COc1cc(NC(=S)NCCc2ccccc2)c(OC)cc1NC(=O)CC(C)C | ? | – | – | – | – | 10µM
CC(=O)Nc1ccc(S(=O)(=O)Nc2cccc3cccnc23)cc1 | ? | – | – | – | – | 10µM
Cc1cc2ncn(CCOc3ccccc3)c2cc1C | – | – | – | – | – | 13µM
Cc1ccccc1NC(=O)CCN1CCN(CCO)CC1 | – | – | – | – | – | –
CCOC(=O)C1(Cc2ccc(Cl)cc2)CCN(Cc2nccn2CC)CC1 | 13µM | – | – | – | – | 3.2µM
COCCn1c(SCC(=O)Nc2nnc(C)s2)nnc1-c1ccco1 | – | – | – | – | – | –
C[C@H](NC(=O)c1nc[nH]c1C(=O)N[C@@H](C)c1ccccc1)C(=O)OC(C)(C)C | 6.3µM | – | – | – | – | 2.8µM
C=CCn1nc2ccccc2c1OCCO | · | – | · | – | · | ·
COc1ccc(/C=C/C(=O)NC(=S)NNC(=O)c2ccco2)cc1OC | – | – | – | – | – | –

High-throughput results (PubChem)
